The supplement of paper PMC12067093, “Discovery and optimisation of a covalent ligand for TRIM25 and its application to targeted protein ubiquitination” (Chemical Science, 2025)
The full data set covers some 21,000 targets. This sample favours those with the largest changes.

Compound: Cc1cc(ccc1-c1ccccc1)C(=O)N1CCCN(CC1)C(=O)CCl [compound 10]
Assay: probe-labelled cysteine peptide fold change vs DMSO (competition) (log2 fold change); higher = less target engagement (more negative = stronger competition)
Settings: THP-1, incubation time: 4 h
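Also: competitive profiling in live THP-1 cells: cysteine peptides tagged with an iodoacetamide desthiobiotin (IA-DTB) probe, intensity after compound treatment relative to DMSO-treated cells.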

Chain of UniProt O43823 (O43823 whole entry, looked up): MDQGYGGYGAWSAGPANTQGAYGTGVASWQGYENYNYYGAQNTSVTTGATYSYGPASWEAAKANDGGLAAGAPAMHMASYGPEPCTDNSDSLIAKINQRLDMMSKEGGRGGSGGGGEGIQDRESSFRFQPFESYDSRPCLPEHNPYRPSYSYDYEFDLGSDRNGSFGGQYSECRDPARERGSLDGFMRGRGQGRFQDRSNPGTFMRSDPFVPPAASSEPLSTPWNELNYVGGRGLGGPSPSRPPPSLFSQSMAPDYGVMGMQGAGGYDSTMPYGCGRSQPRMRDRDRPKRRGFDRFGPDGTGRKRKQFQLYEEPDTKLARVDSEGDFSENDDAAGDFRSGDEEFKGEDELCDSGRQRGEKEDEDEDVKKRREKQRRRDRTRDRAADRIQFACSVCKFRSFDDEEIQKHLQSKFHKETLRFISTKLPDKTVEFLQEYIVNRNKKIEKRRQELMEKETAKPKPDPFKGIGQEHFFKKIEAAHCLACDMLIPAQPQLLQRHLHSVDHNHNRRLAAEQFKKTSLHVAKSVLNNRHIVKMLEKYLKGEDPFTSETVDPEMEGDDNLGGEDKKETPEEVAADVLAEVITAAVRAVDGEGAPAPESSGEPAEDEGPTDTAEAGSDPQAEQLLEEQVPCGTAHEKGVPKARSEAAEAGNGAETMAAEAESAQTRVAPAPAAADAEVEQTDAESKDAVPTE
Chain of UniProt Q17R89 (Q17R89 whole entry): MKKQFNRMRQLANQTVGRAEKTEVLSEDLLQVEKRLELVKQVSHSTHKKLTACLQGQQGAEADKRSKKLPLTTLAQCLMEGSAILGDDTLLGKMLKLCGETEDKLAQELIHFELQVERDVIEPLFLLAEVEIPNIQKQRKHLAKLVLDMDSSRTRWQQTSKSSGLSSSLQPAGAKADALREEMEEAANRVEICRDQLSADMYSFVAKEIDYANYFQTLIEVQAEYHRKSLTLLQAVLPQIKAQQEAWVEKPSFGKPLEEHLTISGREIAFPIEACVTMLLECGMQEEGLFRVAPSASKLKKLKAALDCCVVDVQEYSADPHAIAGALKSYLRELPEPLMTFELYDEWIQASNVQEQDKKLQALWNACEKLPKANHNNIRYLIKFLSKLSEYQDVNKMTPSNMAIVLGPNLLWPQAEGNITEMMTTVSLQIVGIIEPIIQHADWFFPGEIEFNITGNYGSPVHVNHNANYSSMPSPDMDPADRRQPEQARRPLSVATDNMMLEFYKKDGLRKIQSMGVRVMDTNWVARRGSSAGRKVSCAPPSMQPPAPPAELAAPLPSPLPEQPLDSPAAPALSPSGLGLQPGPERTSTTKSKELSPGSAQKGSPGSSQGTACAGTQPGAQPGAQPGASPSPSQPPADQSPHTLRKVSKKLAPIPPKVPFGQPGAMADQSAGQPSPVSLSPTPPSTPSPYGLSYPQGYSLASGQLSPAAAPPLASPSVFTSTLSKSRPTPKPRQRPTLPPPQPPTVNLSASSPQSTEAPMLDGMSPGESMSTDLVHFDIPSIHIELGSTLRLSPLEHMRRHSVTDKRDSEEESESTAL
Chain of UniProt Q9NVV5 (Q9NVV5 whole entry): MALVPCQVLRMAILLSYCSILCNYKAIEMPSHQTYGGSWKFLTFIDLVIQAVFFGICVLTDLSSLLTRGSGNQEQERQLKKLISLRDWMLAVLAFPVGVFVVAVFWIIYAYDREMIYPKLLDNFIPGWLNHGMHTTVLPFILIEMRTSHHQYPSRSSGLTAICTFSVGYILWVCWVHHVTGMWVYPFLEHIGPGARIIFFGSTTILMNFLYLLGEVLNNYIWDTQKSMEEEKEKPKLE
Chain of UniProt O60488 (O60488 whole entry, looked up): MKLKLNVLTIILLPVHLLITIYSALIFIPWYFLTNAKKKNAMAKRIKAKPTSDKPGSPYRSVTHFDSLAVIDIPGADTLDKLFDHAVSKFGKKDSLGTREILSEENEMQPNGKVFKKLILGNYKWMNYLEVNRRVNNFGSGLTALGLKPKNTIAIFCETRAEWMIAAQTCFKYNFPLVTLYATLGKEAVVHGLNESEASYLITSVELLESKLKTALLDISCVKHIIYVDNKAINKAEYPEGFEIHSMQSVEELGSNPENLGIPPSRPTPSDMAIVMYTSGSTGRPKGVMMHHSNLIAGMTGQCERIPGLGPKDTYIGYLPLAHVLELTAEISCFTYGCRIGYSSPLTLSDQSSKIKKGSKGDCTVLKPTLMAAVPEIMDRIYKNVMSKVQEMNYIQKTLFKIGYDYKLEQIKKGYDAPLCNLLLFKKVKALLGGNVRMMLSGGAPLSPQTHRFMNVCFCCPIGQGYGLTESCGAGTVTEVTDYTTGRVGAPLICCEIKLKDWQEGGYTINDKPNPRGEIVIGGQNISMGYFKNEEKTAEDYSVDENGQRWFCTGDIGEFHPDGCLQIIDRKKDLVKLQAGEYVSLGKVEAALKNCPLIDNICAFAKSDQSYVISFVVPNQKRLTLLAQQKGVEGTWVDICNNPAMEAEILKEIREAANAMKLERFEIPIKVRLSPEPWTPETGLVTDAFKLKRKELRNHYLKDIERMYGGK
Chain of UniProt Q9BZE9 (Q9BZE9 whole entry, looked up): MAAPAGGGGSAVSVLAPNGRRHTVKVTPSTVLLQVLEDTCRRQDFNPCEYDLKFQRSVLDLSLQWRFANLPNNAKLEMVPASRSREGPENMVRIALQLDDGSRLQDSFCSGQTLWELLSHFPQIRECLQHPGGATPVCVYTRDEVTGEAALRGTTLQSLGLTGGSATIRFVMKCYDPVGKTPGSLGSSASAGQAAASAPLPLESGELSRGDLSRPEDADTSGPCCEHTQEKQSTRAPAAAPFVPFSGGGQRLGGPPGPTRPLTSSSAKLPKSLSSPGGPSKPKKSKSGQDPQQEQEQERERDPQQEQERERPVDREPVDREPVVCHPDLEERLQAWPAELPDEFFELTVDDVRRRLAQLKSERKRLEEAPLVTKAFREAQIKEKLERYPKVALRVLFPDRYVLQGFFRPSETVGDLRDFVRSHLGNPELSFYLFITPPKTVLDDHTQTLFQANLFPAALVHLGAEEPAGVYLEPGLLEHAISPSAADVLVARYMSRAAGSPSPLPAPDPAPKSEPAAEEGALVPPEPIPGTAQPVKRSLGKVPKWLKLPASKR
Chain of UniProt P38606 (P38606 whole entry, looked up): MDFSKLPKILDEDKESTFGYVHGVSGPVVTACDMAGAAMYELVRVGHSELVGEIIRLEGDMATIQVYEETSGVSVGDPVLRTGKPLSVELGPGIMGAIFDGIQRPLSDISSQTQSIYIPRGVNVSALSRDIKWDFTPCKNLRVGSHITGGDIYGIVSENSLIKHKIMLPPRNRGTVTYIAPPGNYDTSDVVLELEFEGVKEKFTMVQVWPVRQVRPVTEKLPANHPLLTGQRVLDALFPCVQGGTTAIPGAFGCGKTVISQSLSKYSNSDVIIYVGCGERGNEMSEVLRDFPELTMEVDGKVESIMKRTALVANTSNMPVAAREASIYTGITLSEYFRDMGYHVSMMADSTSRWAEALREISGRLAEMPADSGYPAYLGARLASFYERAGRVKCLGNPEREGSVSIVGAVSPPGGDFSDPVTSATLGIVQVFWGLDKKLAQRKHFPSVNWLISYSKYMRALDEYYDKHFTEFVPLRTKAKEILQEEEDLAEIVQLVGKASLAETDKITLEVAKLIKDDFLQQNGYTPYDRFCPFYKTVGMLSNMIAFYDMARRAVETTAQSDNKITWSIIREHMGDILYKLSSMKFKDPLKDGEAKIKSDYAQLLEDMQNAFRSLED
Chain of UniProt P09525 (P09525 whole entry, looked up): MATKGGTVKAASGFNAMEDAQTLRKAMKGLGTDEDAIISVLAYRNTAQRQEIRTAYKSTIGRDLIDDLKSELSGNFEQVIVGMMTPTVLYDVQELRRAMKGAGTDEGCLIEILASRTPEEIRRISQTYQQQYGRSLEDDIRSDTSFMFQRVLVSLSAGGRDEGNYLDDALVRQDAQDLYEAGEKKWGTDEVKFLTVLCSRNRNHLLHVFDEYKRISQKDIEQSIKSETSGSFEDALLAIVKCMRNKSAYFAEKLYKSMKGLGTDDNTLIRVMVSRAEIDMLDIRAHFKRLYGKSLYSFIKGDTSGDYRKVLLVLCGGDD
Chain of UniProt Q13443 (Q13443 whole entry, looked up): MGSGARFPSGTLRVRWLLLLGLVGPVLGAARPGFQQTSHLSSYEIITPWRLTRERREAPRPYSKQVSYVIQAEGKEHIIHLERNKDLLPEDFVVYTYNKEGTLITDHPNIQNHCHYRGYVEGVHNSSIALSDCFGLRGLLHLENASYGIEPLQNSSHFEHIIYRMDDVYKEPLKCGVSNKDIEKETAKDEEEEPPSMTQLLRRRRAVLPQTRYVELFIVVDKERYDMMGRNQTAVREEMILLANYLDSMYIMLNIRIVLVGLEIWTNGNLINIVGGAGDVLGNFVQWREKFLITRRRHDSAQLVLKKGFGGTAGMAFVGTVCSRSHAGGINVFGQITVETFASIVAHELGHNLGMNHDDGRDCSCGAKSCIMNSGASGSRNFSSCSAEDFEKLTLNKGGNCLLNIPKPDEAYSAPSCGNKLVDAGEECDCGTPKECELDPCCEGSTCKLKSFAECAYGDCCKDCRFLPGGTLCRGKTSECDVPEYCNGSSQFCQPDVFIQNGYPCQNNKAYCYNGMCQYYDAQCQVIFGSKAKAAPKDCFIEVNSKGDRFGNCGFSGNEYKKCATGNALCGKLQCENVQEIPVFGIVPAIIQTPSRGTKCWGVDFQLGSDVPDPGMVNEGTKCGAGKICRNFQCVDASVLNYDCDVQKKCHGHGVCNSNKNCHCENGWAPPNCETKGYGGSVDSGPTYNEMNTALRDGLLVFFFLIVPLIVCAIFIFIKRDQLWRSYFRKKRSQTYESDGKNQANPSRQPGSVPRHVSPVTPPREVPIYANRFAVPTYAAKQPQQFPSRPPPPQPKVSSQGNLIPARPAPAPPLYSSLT
Chain of UniProt O00244 (O00244 whole entry, looked up): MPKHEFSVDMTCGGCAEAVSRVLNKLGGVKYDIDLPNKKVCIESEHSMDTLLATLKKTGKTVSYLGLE

Target | probe-labelled cysteine peptide fold change (10 µM) | probe-labelled cysteine peptide fold change (50 µM)
AKR1A1_P14550_46_HIDCAAIYGNEPEIGEALKEDVGPGK (UniProt P14550) | -0.393 | -1.14
ARRB2_P32121_126_KLGQHAHPFFFTIPQNLPCSVTLQPGPEDTGK (UniProt P32121) | -0.12 | -0.146
ATAD1_Q8NBU5_229_AQFMSLWDGLDTDHSCQVIVMGATNRPQDLDSAIMR (UniProt Q8NBU5) | 0.117 | 0.088
ACTR3_P61158_8+12_LPACVVDCGTGYTK (UniProt P61158) | -0.243 | -0.313
ANLN_Q9NQW6_978_CQVNSSVEER (UniProt Q9NQW6) | 0.153 | 0.239
ADAM10_O14672_222_NTCQLYIQTDHLFFK (UniProt O14672) | 0.033 | 0.208
AIP_O00170_122_HCCGVAQMR (UniProt O00170) | -0.267 | -2.09
AKR1B1_P15121_45_HIDCAHVYQNENEVGVAIQEK (UniProt P15121) | 0.0652 | -0.0317
ATP6V1A_P38606_138_WDFTPCK (UniProt P38606) | -1.09 | -3.27
ADNP2_Q6IQ32_220_CNANASSQDALMYHILTSDIHR (UniProt Q6IQ32) | 0.0714 | 0.0124
ATM_Q13315_2770_SGVLEWCTGTVPIGEFLVNNEDGAHKR (UniProt Q13315) | 0.0886 | -0.152
ARFGEF1_Q9Y6D6_1729_QETSSLACGLR (UniProt Q9Y6D6) | -0.151 | 0.114
ATP2A1_O14983_349_SLPSVETLGCTSVICSDK (UniProt O14983) | -0.0681 | -0.0742
ATP5F1A_P25705_244_KLYCIYVAIGQK (UniProt P25705) | -1.08 | 0.236
AFG3L2_Q9Y4W6_313_DVAGCEEAKLEIMEFVNFLK (UniProt Q9Y4W6) | -0.324 | -0.391
ATOX1_O00244_41_VCIESEHSMDTLLATLKK (UniProt O00244) | 0.237 | -0.215
ATL2_Q8NHH9_293_HIHNCFSNLGCFLLPHPGLK (UniProt Q8NHH9) | -0.0463 | -0.137
ARHGAP45_Q92619_809_LCQAFENGK (UniProt Q92619) | 0.077 | 0.0355
ADAM10_O14672_530_DDSDCAR (UniProt O14672) | 0.552 | 1.2
ALDOA_P04075_339_RALANSLACQGK (UniProt P04075) | -0.187 | -0.104
ADAR_P55265_851_CFNTLTNSFQPSLLGR (UniProt P55265) | -0.0671 | 0.166

Target | probe-labelled cysteine peptide fold change (10 µM) | probe-labelled cysteine peptide fold change (50 µM)
ACSL3_O95573_85_SVNSLDGLASVLYPGCDTLDK (UniProt O95573) | 0.0339 | 0.289
AGL_P35573_767_EVPQMCIPGKIEEVVLEAR (UniProt P35573) | -0.292 | -0.537
ARHGEF6_Q15052_319_VGGCLLSLMPHFK (UniProt Q15052) | -0.297 | -0.105
ARHGAP44_Q17R89_193_ADALREEMEEAANRVEICR (UniProt Q17R89) | -0.0472 | -0.212
ARHGEF7_Q14155_490_TLGNVTYMSQVLIQCAGSEEK (UniProt Q14155) | -0.204 | -1.18
ANKMY2_Q8IV38_390_LDVNSNCVNEEQPEAEVGISQK (UniProt Q8IV38) | -0.281 | -0.0242
ALDH9A1_P49189_45_VIATFTCSGEK (UniProt P49189) | -0.00832 | 0.0216
ALKBH5_Q6P6C2_100_LFSQDECAK (UniProt Q6P6C2) | -0.000108 | 0.012
AP1G1_O43747_392_ELLYFLDSCEPEFK (UniProt O43747) | 0.183 | 0.273
ALKBH3_Q96Q83_201_CPIIASLSFGATR (UniProt Q96Q83) | 0.189 | -0.104
ANKFY1_Q9P2R3_389_TPLHVSIMAGNEYVFSQLLQCK (UniProt Q9P2R3) | 0.123 | 0.15
AKAP8_O43823_395_IQFACSVCK (UniProt O43823) | 0.0747 | -0.348
AKR1B1_P15121_299+304_VCALLSCTSHK (UniProt P15121) | -0.497 | -2.06
ATP2B1_P20020_463+473_HLDACETMGNATAICSDK (UniProt P20020) | -0.241 | 0.05
ANKFY1_Q9P2R3_742_AIDENNEPTACFLIR (UniProt Q9P2R3) | -0.0754 | -0.213
ALDH3A2_P51648_226_DCDLDIVCR (UniProt P51648) | -0.0334 | -0.00592
AP2B1_P63010_565_PLISEETDLIEPTLLDELICHIGSLASVYHKPPNAFVEGSHGIHR (UniProt P63010) | 0.119 | -0.142
ALAD_P13716_75_CVLIFGVPSR (UniProt P13716) | 0.166 | 0.185
AKR1B1_P15121_299_VCALLSCTSHK (UniProt P15121) | -0.208 | -2.38
APOOL_Q6UXV4_74_TATGCYIGWCK (UniProt Q6UXV4) | -0.823 | -1.75
ATM_Q13315_2323_KLDASCAANNPSLK (UniProt Q13315) | -0.12 | -0.242

Target | probe-labelled cysteine peptide fold change (10 µM) | probe-labelled cysteine peptide fold change (50 µM)
AIP_O00170_121+122_HCCGVAQMR (UniProt O00170) | -0.298 | -1.16
ATP6V0A1_Q93050_58_RCEEMDR (UniProt Q93050) | 0.102 | 0.183
ANLN_Q9NQW6_1037_INLANCTSR (UniProt Q9NQW6) | -0.121 | -0.171
ARHGAP25_P42331_448_CFLTSAFQGANSSK (UniProt P42331) | -0.526 | -1.52
ALDH9A1_P49189_355_VLCGGDIYVPEDPK (UniProt P49189) | -0.105 | 0.0431
ACTR3B_Q9P1U1_408_DYEEYGPSICR (UniProt Q9P1U1) | 0.154 | 0.0944
ASPSCR1_Q9BZE9_224+225_GDLSRPEDADTSGPCCEHTQEK (UniProt Q9BZE9) | -0.786 | -1.37
APBB1IP_Q7Z5R6_401_YLCCDDTR (UniProt Q7Z5R6) | -0.318 | -0.372
ATRX_P46100_1531_CPITTK (UniProt P46100) | -0.402 | -1.05
AIDA_Q96BJ3_69_IATCLELR (UniProt Q96BJ3) | -0.123 | -0.606
ANAPC1_Q9H1A4_1074_LLQLCQR (UniProt Q9H1A4) | -0.0436 | 0.000425
ARPC1B_O15143_227_VAWVSHDSTVCLADADKK (UniProt O15143) | 0.103 | -0.0807
ARMC6_Q6NXE6_121_FCDQCK (UniProt Q6NXE6) | -0.142 | -0.663
ATRX_P46100_1242_IKPVTENLVLSSHTGFCQSSGDEALSK (UniProt P46100) | -0.15 | -0.661
ALG13_Q9NP73_86_ADLVISHAGAGSCLETLEK (UniProt Q9NP73) | -0.211 | -0.753
AIG1_Q9NVV5_6_MALVPCQVLR (UniProt Q9NVV5) | -0.836 | -1.35
ANKRD17_O75179_564_AGADIELGCSTPLMEAAQEGHLELVK (UniProt O75179) | 0.0101 | -0.0606
ATN1_P54259_851_APVECPSLGPVPHRPPFEPGSAVATVPPYLGPDTPALR (UniProt P54259) | -0.143 | -0.422
AGL_P35573_486_ELICWGDSVK (UniProt P35573) | 0.0938 | 0.033
ANKRD11_Q6UB99_1339_ESACLPEK (UniProt Q6UB99) | -0.0313 | -0.174
ATM_Q13315_1396_ATFAYISNCHK (UniProt Q13315) | -1.94 | -2.52

Target | probe-labelled cysteine peptide fold change (10 µM) | probe-labelled cysteine peptide fold change (50 µM)
ATRX_P46100_235_WCAEGGNLICCDFCHNAFCK (UniProt P46100) | 0.0337 | -0.0739
ATP6V1B2_P21281_425_DHADVSNQLYACYAIGK (UniProt P21281) | 0.162 | 0.207
ASCC3_Q8N3C0_366_KAGEDLEVSEGLMCFDPK (UniProt Q8N3C0) | -0.217 | -0.375
ANAPC1_Q9H1A4_1630_LLVPVDVDTNTPCYALLEVTYK (UniProt Q9H1A4) | -0.151 | 0.155
ANXA4_P09525_315_KVLLVLCGGDD (UniProt P09525) | -0.0611 | -0.661
ATP13A1_Q9HD20_410_ATTGLKPVDSGCVAYVLR (UniProt Q9HD20) | 0.133 | 0.0894
ALCAM_Q13740_270_CLGNGNPPPEEFLFYLPGQPEGIR (UniProt Q13740) | -0.0239 | 0.0758
ATIC_P31939_101_VVACNLYPFVK (UniProt P31939) | 0.119 | 0.0511
AKR1B1_P15121_304_VCALLSCTSHK (UniProt P15121) | -0.547 | -2.08
ATP2B4_P23634_632_TVIEPMACDGLR (UniProt P23634) | -0.0204 | -0.262
ALDH1L1_O75891_537_YFAGWCDK (UniProt O75891) | -0.0268 | -0.223
ADAM9_Q13443_539_DCFIEVNSK (UniProt Q13443) | -0.0729 | -0.137
ARNT_P27540_269_CGSSSVDPVSVNR (UniProt P27540) | -0.375 | -0.756
ALDOA_P04075_178_YASICQQNGIVPIVEPEILPDGDHDLKR (UniProt P04075) | 0.281 | -0.12
ATP2B1_P20020_547_TECALLGLLLDLKR (UniProt P20020) | -0.138 | -0.507
ADK_P55263_160_SLIANLAAANCYKK (UniProt P55263) | -0.309 | -1.01
ARHGEF6_Q15052_530_IVVHCNNNQDFQEWLEQLNR (UniProt Q15052) | 0.0109 | 0.158
ACSL4_O60488_420_GYDAPLCNLLLFKK (UniProt O60488) | -0.291 | -1.12
ALDH9A1_P49189_267_SPLIIFSDCDMNNAVK (UniProt P49189) | 0.208 | 0.2
ALDH18A1_P54886_674_SLRTEYGDLELCIEVVDNVQDAIDHIHK (UniProt P54886) | 0.115 | -0.188
